From PubChem BioAssay AID651812 (National Center for Advancing Translational Sciences (NCATS), 2012)
Values joined by “and” are separate entries in the source; they are usually repeats but may differ in a detail not shown here. Equal values may be shown once. The whole screen tested about 2,100 compounds, of which about 650 (31%) were called active. Not shown: some 16% with an inconclusive outcome. This is one part of the list. Unmarked numbers belong to inactive results. Calls come from the whole dose curve; as a rule, active = well fitted inhibition curve with a large enough effect; inconclusive = small, poorly fitted or top-dose-only effect; inactive = flat fitted curve, though single readings scatter.

assay: qHTS for inhibitors of Vif-A3G interactions: Cherry picks; details: HeLa A3G-eYFP + Vif (tagged APOBEC3G with the HIV-1 protein that degrades it), 24 h; Potency: eYFP fluorescence increase; series mostly up to 36.9 µM; activity, negative = fluorescence increase: at the top concentration; note: nearly all actives have a fitted effect of over 80% in size; for activity, negative = fluorescence increase: % of control where 0% means no effect
Summary of the method: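 HeLa cells stably expressing A3G-eYFP and Vif, cultured overnight then exposed to compounds at several concentrations for 24 hours at 37 C, 5% CO2; cellular yellow fluorescence (488 nm ex, 500-530 nm em) imaged on Acumen, MG132 positive control.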
Potency is the fitted concentration of half-maximal effect.

Row | SMILES | activity, negative = fluorescence increase | Potency
1 | Cc1ccc(C(=O)c2cc([N+](=O)[O-])ccc2N2CCOCC2)cc1C | -7.92% | –
2 | COc1cc(C2C3=C(COC3=O)Oc3cc4c(cc32)OCO4)ccc1OC(C)=O (stereo not drawn) | -0.554% | –
3 | CC1C/C(=N\NC(N)=S)c2cc(Cl)ccc2S1 (stereo not drawn) | 6.57% [at 46.1 µM] | –
4 | Cc1cccc(C(=O)NC(=S)N2CCc3ccccc3C2)c1 | 13.5% [at 46.1 µM] | –
5 | Cc1ccc2c(c1C)NC(=O)CC(c1ccccc1O)=N2 | 3.28% [at 46.1 µM] | –
6 | COc1cccc(NC(=O)c2oc3ccc(S(=O)(=O)N4CCC5(CC4)OCCO5)cc3c2C)c1 | -5.82% [at 46.1 µM] | –
7 | COc1ccc(OC)c2sc(NC(=O)CCS(=O)(=O)c3ccccc3)nc12 | 1.26% | –
8 | Nc1ccccc1C=C1Cc2ccccc2C1=O | – | 16.4 µM (active)
9 | Clc1ccc2c(c1)C(C1=NCCN1)c1ccccc1CS2 (stereo not drawn) | -2.39% | –
10 | COc1ccc(S(=O)(=O)NCc2ccccn2)cc1NC(=O)c1ccc(C)cc1 | -5.54% | –
11 | COc1ccc(NC(=O)c2c(Cl)n(C)c3ccccc23)cc1 | -3.6% | –
12 | COc1ccc(/C=C/C(=O)c2ccc([N+](=O)[O-])o2)cc1 | -6.52% | –
13 | Cn1cc(C2=C(c3ccc(Cl)cc3Cl)C(=O)NC2=O)c2ccccc21 | – | 13 µM (active) and 18.4 µM (active)
14 | C[n+]1cc(C(=O)N2CCCCC2)ccc1/C=C/c1c[nH]c2ccccc12 | – | 14 µM (active)
15 | COc1cc(C2c3cc4c(cc3OC(C)(N3CCCC3)C2C)OCO4)cc(OC)c1OC (stereo not drawn) | -11.6% | –
16 | COc1ccc(C(=S)N2CCN(c3cccc(Cl)c3)CC2)c(OC)c1 | 0.538% | –
17 | O=C(/C=C/c1ccco1)NC(=S)Nc1cccc(-c2nc3ccccc3o2)c1 | -10.6% | –
18 | COc1cc(Br)c(/C=C(\C#N)c2nc3ccccc3[nH]2)cc1OC | – | 18.4 µM (active)
19 | CSc1nc2ccccc2cc1/C=C(\C#N)c1ccccc1 | -8.54% | –
20 | O=C(C(=Cc1ccccc1)CN1CCCCC1)c1ccccc1 | -0.537% | –
21 | N#Cc1c(Nc2ccccc2)[n+]([O-])c2ccc(Cl)cc2[n+]1[O-] | -9.86% | –
22 | CN1/C(=C\C=C2/SC(=S)N(CC(=O)O)C2=O)C(C)(C)c2ccccc21 | – | 1.3 µM (active)
23 | O=C(Cn1ncc(Cl)c(Cl)c1=O)NC(=O)NC1CCCCC1 | 0.0571% | –
24 | COc1ccccc1N=C(C)C1=C(O)CC(c2ccccc2)CC1=O (stereo not drawn) | -7.64% | –

Row | SMILES | activity, negative = fluorescence increase | Potency
25 | COc1ccccc1N1CCN(C(=O)c2cc(=O)c3cc(C)cc(C)c3o2)CC1 | -4.1% | –
26 | CCNc1ccc(Br)cc(C(=O)/C=C/c2ccc3c(c2)OCO3)c1=O | – | 18.4 µM (active)
27 | COc1ccc(-n2c(O)c(/C=N/NS(=O)(=O)c3cccc([N+](=O)[O-])c3)c3ccccc3c2=O)cc1OC | – | 15.8 µM (active)
28 | O=C(N/N=C/c1ccc(Cl)cc1)c1cc2c(s1)-c1ccccc1CC2 | -9.15% | –
29 | CCC(C)[C@H](NC(=O)N1CC(=O)Nc2ccccc21)C(=O)Nc1ccccc1C (stereo partly drawn) | 2.3% | –
30 | CN(C)c1ccc(/C=C(/C#N)C(=O)NCc2ccccc2)o1 | – | 14.6 µM (active)
31 | CC1=C(C(=O)Nc2cccc(F)c2)C(c2ccsc2)C2=C(CC(C)(C)CC2=O)N1 (stereo not drawn) | -10.6% | –
32 | Cc1ccc(-c2cn3nc(-c4ccccc4)c(-c4ccccc4)nc3n2)cc1 | – | 20.6 µM (active)
33 | Cc1ccc(N=C2NC(=O)CC(C(=O)Nc3ccc4c(c3)OCO4)S2)cc1 (stereo not drawn) | -1.13% | –
34 | CCOC(=O)c1[nH]c(C)c(C(=O)Nc2ccccc2C)c1C | -1.23% | –
35 | CN(C)c1ccc2nc3c(=O)[nH]c(=O)nc-3n(CC(O)C(O)C(O)CO)c2c1 (stereo not drawn) | 1.05% [at 46.1 µM] | –
36 | Cc1ccc(/C=N/NC(=O)c2cc(C)oc2C)cc1 | -5.86% | –
37 | COc1cc(/C=C2\SC(=S)N(NC(=O)c3ccc(O)c(OC)c3)C2=O)ccc1O | – | 13 µM (active)
38 | CC[n+]1ccccc1/C=C1\Sc2ccc(C)cc2N1C | – | 20.6 µM (active)
39 | COc1cc2c(c(OC)c1OC)-c1ccc(N(C)CC(OC)OC)c(=O)cc1[C@@H](NC(C)=O)CC2 | -15.4% | –
40 | CCS(=O)(=O)Nc1cccc(C2=NN(C(=O)c3ccco3)C(c3ccco3)C2)c1 (stereo not drawn) | -1.87% | –
41 | COc1cc(-c2cnc3c(NC(C)=O)cc(-c4ccccc4CN(C)C)cn23)cc(OC)c1OC | -4.76% | –
42 | CC1(C(=O)NCc2cccs2)Cc2c(-c3ccc(C(N)=O)cc3)ccnc2O1 (stereo not drawn) | -1.21% | –
43 | COc1ccccc1-c1nnc2sc(-c3cc4ccccc4o3)nn12 | -6.49% | –
44 | Cn1c2ccccc2c2ccc3c(c21)C(=O)C=CC3=O | -5.19% [at 46.1 µM] | –
45 | Cc1c2ccccc2nc2c(F)c(NC(C)C)c(F)c(F)c12 | – | 10.3 µM (active)
46 | CC(C)(C)NC(=S)N/N=C\c1ccc(-c2ccc([N+](=O)[O-])cc2)o1 | – | 20.6 µM (active)
47 | N#C/C(=C/c1ccc(N2CCOCC2)o1)c1ccc(Cl)cc1 | – | 1.46 µM (active)
48 | Cc1sc2nc(CSCC(=O)Nc3ccccc3C#N)[nH]c(=O)c2c1C | -16% [at 46.1 µM] | –
